Measurements as given in PubChem BioAssay AID588393 (NMMLSC, 2011).
The source made the active and inactive calls.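 Rule for the calls: active = valid curve fit, half-maximal dose at most 10 µM, and binding change across doses at least 30%; inactive = the rest.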

tested on: Rab7 GTPase, wild type (Canis lupus familiaris); experiment: Rab7 wildtype GTP binding inhibitors, SAR follow-up, Cdc42 probe extension project, biochemical, dog Rab7, bead multiplex flow cytometry, round 1 (AID 588393); settings: GST-Rab7 beads, Bodipy-FL-GTP binding, EDTA; series mostly up to 100 µM

outcome, inactive:
O=C(C#Cc1ccccc1)c1cccc([N+](=O)[O-])c1, NS(=O)(=O)c1ccc(N2N=C(c3ccccc3)CC2c2ccccc2)cc1 (stereo not drawn), COc1ccc(C2CC(c3ccccc3)=NN2c2ccc(S(N)(=O)=O)cc2)cc1 (stereo not drawn)
